Source: PubChem (Johns Hopkins Ion Channel Center)
KCNK3 inh – human KCNK3 channel inhibitors, primary screen, CHO cells, FluxOR thallium flux, B-score; B-score at 10 µM; FluxOR fluorescence; active compounds read low; Potassium channel subfamily K member 3 (Homo sapiens), O14649; hit rate 0.84% among 340,000; AID 602410, 2012;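 active = B-score under library mean minus 4 SD, starting fluorescence ratio at most library mean plus 5 SD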;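 also: more negative B-score means stronger inhibition of thallium flux through KCNK3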
Target sequence (O14649 whole entry, looked up): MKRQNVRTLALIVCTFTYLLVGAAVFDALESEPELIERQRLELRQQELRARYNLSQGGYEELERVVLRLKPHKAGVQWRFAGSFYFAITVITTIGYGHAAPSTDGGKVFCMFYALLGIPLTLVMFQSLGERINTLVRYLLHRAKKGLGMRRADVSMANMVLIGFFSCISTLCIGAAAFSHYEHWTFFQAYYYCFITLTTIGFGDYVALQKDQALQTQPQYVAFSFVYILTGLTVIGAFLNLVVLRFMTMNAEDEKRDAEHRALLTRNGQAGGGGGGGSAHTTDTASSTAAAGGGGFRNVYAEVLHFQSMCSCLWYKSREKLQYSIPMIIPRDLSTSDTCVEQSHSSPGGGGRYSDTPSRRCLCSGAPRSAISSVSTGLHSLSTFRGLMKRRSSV
KCNK9 inh – KCNK9 potassium channel inhibitors, primary screen, HEK293 cells, thallium flux; B-score at 10 µM; FluxOR thallium flux fluorescence; active compounds read low; AID 488922, 2010; Potassium channel subfamily K member 9 (Homo sapiens), Q9NPC2; hit rate 1.2% among 310,000;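 active = ratio B-score over 3 SD below the library mean, with starting fluorescence within 5 SD of its mean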;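 also: negative B-score means less thallium flux so channel inhibition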
Kir21 block – inhibitors of mouse Kir2.1 inward-rectifier potassium channel; Inward rectifier potassium channel 2 (Mus musculus), P35561; AID 1672, 2009; HEK293-Kir2.1, FluxOR thallium flux fluorescence; active compounds read low; B-score at 10 µM; hit rate 0.85% among 310,000;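 active = fluorescence ratio B-score at or below minus 3 SD of library scores, with starting-brightness B-score within 2 SD, cut at about -4.2 in these data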;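 also: channel flux triggered by added potassium and thallium sulfate stimulus; B-score of peak minus minimum fluorescence over baseline after thallium stimulus; more negative B-score means stronger Kir2.1 block with less thallium influx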
TMEM16A inh – TMEM16A chloride channel inhibitors, primary screen, cell-based, HTS | Anoctamin-1 (Mus musculus), Q8BHY3 | HEK293 TMEM16A/YFP iodide influx fluorescence, ionomycin | normalized B-score (activity score, 25-100; higher = stronger inhibition) at 10 µM | hit rate 1.2% among 310,000;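 active = ratio plate-corrected score three or more library SD toward inhibition, starting fluorescence score within five deviations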;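 also: score derived from kinetic fluorescence span divided by baseline fluorescence per well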
ANO1 activ – TMEM16A chloride channel activators or potentiators, primary screen, cell-based, HTS; Anoctamin-1 (Mus musculus), Q8BHY3; HEK293 TMEM16A/YFP-H148Q/I152L, iodide quench fluorescence; active compounds read low; B-score at 10 µM; hit rate 0.3% among 340,000; AID 623877, 2012;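 active = fluorescence-ratio B-score plate-corrected deviation score at least 3 library SD below zero, with starting fluorescence score within 5 deviations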;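 also: channel opened by trigger with iodide after compound preincubation; score built on the fluorescence ratio of max minus min over baseline; more negative score means more quench and so TMEM16A activation or potentiation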
TMEM16A reconf – TMEM16A chloride channel inhibitors, confirmation, cell-based, re-confirmation; shares compounds with TMEM16A inh; HEK293 TMEM16A/YFP-H148Q, iodide quench fluorescence; ionomycin added to raise cell calcium; inhibition, % at 10 µM; hit rate 39% among 2,300; AID 652189, 2013;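 active = mean duplicate percent inhibition, scaled so buffer wells are 0 and the reference blocker 100, over three buffer SD above buffer mean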
HEK293 Ca mobil – calcium mobilization in TMEM16A/YFP HEK293 cells, confirmation, counter-screen for TMEM16A inhibitor project; shares compounds with TMEM16A inh; Fluo4 calcium mobilization; calcium response (% of ionomycin), % at 10 µM; hit rate 2% among 2,300; AID 652231, 2013;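 active = duplicate-averaged calcium signal over 20% of the ionomycin maximum, relative to buffer baseline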;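 also: each well's signal is peak minus trough fluorescence divided by its pre-addition baseline; 0% = buffer wells and 100% = ionomycin wells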
YFP-HEK293 quench – iodide YFP quench changes in parental YFP-HEK293, counter-screen for TMEM16A inhibitor project, cell-based. 2,300 tested, under 10 active. YFP ratio F(max-min)/F0 at 10 µM. ionomycin. shares compounds with TMEM16A inh;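 active = yellow fluorescent protein signal ratio exceeding the buffer control mean by over 5 SD of those controls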;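 also: ratio is mean of duplicate wells from kinetic YFP trace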
ClC-1 rat inh – ClC-1 chloride channel inhibition, selectivity assay for TMEM16A inhibitor project, cell-based, voltage-dependent ClC-1 | shares compounds with TMEM16A inh | CHO ClC-1-YFP, iodide influx fluorescence quench; iodide control reads 0, buffer control 100 | ratio percent, % at 10 µM | 2,300 tested, under 10 active;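 active = duplicate-mean ratio percent above the mean of iodide-only control wells, which defines zero, plus 5 of their SD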;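 also: higher percent means stronger block of ClC-1 iodide influx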
Numbers without * were called inactive; i = inactive; nt = no result shown. Compounds with a hit are over-represented: about 3.5% of the library has one in this group of screens.

SMILES	KCNK3 inh	KCNK9 inh	Kir21 block	TMEM16A inh	ANO1 activ	TMEM16A reconf	HEK293 Ca mobil	YFP-HEK293 quench	ClC-1 rat inh
CC(NC(=O)CN(C)Cc1cccc(Cl)c1)c1ccccc1 (stereo not drawn)	i	i	-1.91	i	i	nt	nt	nt	nt
N#Cc1nc(Cc2cccc3ccccc23)oc1NCc1ccc(F)cc1	i	i	-1.06	100*	i	i	i	-0.908	3.0
CCOC(=O)[C@@H]1[C@H]2COc3ccccc3[C@@H]2N2C(=O)N(c3ccc(C(F)(F)F)cc3)C(=O)[C@]12C	i	i	-1.45	i	i	nt	nt	nt	nt
CCC(=O)NCc1cc(-c2nn(C)c(=O)c3ccccc23)ccc1C	i	i	-1.39	i	i	nt	nt	nt	nt
COc1ccc(N2CCN(C(=O)c3ccc(NS(=O)(=O)c4ccccc4)cc3)CC2)cc1	i	i	-1.51	i	i	nt	nt	nt	nt
COc1cc(/C=C/C(=O)c2ccc3c(c2)OCCO3)cc(Br)c1OCC(=O)N(C)C	i	i	-0.14	i	i	i	i	-1.31	-44.0
Cc1nn(-c2ccc(Cl)cc2)c2[nH]c(CCl)cc(=O)c12	i	i	-0.93	100*	i	45.5%*	i	-1.02	-10.5
COc1cccc(Nc2nc(NCCO)c3ccccc3n2)c1	i	i	-1.84	i	i	nt	nt	nt	nt
Cn1c(Cl)c(C(=O)Nc2ccccc2)c2ccccc21	i	nt	nt	i	i	nt	nt	nt	nt
CC(C)OC(=O)C1C2C=CC3(CN(C(C)c4ccc(Br)cc4)C(=O)C13)O2 (stereo not drawn)	i	i	0.16	25*	i	i	i	-1.16	-14.0
CCOC(=O)c1c(C)[nH]c(C(=O)C(C)Sc2ccc(Cl)cc2)c1C (stereo not drawn)	i	i	-1.29	25*	i	32.5%*	i	-1.02	-20.5
Cc1ccccc1OCC(=O)N(Cc1ccc(N(C)C)cc1)C1CCS(=O)(=O)C1 (stereo not drawn)	i	i	0.07	100*	i	i	i	-1.04	-10.0
Cc1[nH]nc(-c2ccc(O)cc2O)c1Oc1ccccc1	i	i	-0.91	100*	i	24.0%*	i	-1.12	-19.5
COCCNc1nc(CSc2ccccc2)nc2sc(C)c(C)c12	i	i	0.47	i	i	nt	nt	nt	nt
C=CCOc1cccc(C(=O)N2CCCC(CCC(=O)NCc3ccccc3F)C2)c1 (stereo not drawn)	i	i	-1.97	i	i	nt	nt	nt	nt
O=C(CCCCCn1c(=O)[nH]c2ccsc2c1=O)NCc1ccc2c(c1)OCO2	i	i	1.45	25*	i	i	i	-1.16	-7.0
CN(C)c1ccc(CN(C(=O)COc2ccccc2)C2CCS(=O)(=O)C2)cc1 (stereo not drawn)	i	i	0.19	i	i	nt	nt	nt	nt
CN1C(=O)C2C3c4ccccc4C(c4ccccc43)[C@@H]2C1=O (stereo partly drawn)	i	i	-0.18	i	i	nt	nt	nt	nt
COc1ccc(OC)c(-c2csc(NC(=O)CSc3nnnn3C)n2)c1	i	i	0.8	i	i	nt	nt	nt	nt
CN1C(=O)C2(OCC(COc3ccc(Cl)cc3)O2)c2ccccc21 (stereo not drawn)	i	i	-0.4	100*	i	18.0%*	i	-1.01	-8.0
CCN1C(=O)[C@H]2[C@@H](c3ccc(-c4ccc(C(C)=O)cc4)cc3)N3CCCC[C@@]3(C(=O)OC)[C@H]2C1=O	i	i	-1.61	i	i	nt	nt	nt	nt
CC(C)(C)C(=O)Nc1cc(S(=O)(=O)Nc2ccc(Cl)cc2)ccc1Cl	i	i	-2.05	25*	i	36.5%*	i	-1.37	-7.5
CCCSc1nsc(NC(=O)Nc2ccc(F)cc2F)n1	i	i	2.34	100*	i	66.5%*	i	-0.819	-23.5
CC(C)(CC(=O)O)CC(=O)NNc1ncccc1C#N	i	i	0.32	i	i	nt	nt	nt	nt
CN(CCc1cnn(C)c1)Cc1nc(Cc2ccccc2)no1	i	i	-0.4	i	i	nt	nt	nt	nt
SMILES	KCNK3 inh	KCNK9 inh	Kir21 block	TMEM16A inh	ANO1 activ	TMEM16A reconf	HEK293 Ca mobil	YFP-HEK293 quench	ClC-1 rat inh
O=C1c2ccccc2C(=O)N1Cc1nn2c(-c3ccc(Cl)cc3)nnc2s1	i	i	1.57	25*	i	i	i	-0.962	-3.5
CC(C)c1ccc(CN2CCC(Oc3ccc(C(=O)N4CCCC4)cc3)CC2)cc1	i	i	-0.46	i	i	nt	nt	nt	nt
O=C1c2cccnc2C(Nc2ccc(F)c(Cl)c2)N1Cc1cccs1 (stereo not drawn)	i	i	1.31	i	i	nt	nt	nt	nt
COc1ccc(CCNC(=O)CCN2C(=O)C(C)Oc3ccc(C)cc32)cc1OC (stereo not drawn)	i	i	-0.7	100*	i	i	i	-1.21	-10.5
CCOC(=O)c1c(-c2cccs2)csc1NC(=O)C(C)(C)C	i	i	1.22	25*	i	33.0%*	i	-1.08	-6.0
O=S(=O)(NCCOCC(F)(F)C(F)F)c1ccc2oc3ccccc3c2c1	i	i	1	25*	i	23.5%*	i	-0.916	-12.0
COc1ccc2oc(=O)c(/C(N)=N/NC(=O)c3ccncc3)cc2c1	i	i	0.45	i	i	nt	nt	nt	nt
Fc1ccc(CSc2nc3ccccc3[nH]2)c2ccccc12	i	i	-0.04	100*	i	32.5%*	i	-0.848	-5.0
CCOc1cc(CNCCO)cc(Br)c1OCc1ccccc1Cl	i	i	-8.98*	25*	i	i	i	-1.16	-18.0
Cc1ccc(C(C)C)cc1OCC(=O)Nc1ccc(N2CCCCC2)cc1	i	i	0.81	25*	i	i	i	-0.688	-0.5
Cc1sc2ncnc(N3CCN(S(=O)(=O)c4ccc(C(C)(C)C)cc4)CC3)c2c1C	i	nt	nt	nt	i	nt	nt	nt	nt
CC(C(=O)N1CCN(c2ccccc2)CC1)N1C(=O)C2CC=CCC2C1=O (stereo not drawn)	i	i	0.13	25*	i	i	i	-1.01	-15.0
